Gal4-VP16 FLuc: Gal4-VP16 reporter inhibition counter-screen; actives 3.5% (n = 310,000); Potency, µM (top dose mostly 53.6 µM), without a hit: at the highest dose activity, negative = inhibition, actives largely listed as inhibitors; Drosophila S2 Gal4-VP16 UAS-luciferase, luminescence, 20 h; AID 2546;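 further: Gal4-VP16 expression switched on by copper sulfate through the metallothionein promoter; potency means the concentration at half of the fitted maximal effect; on the % scale 0 is the no-effect control and ±100 the full control effect; nearly all actives have a fitted effect of over 50% in size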
BRCA1 expr up: increases BRCA1 expression; MCF7-BRCA1-FFLuc reporter, luminescence, 48 h; response scale: scaled: vehicle 0%, 10 µM genistein 100%; Potency, µM (titrated, usually from 46.1 µM), for the others: top-dose activation, most hits filed as activators; actives 1.1% (n = 380,000); AID 624202; further: potency means the concentration at half of the fitted maximal effect; nearly all actives have a fitted effect of over 80% in size
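Cells: MCF7-BRCA1-FFLuc, 2000/well. Exposure: 48 h, 37 °C, 5% CO2. Read: luminescence, 15 min post-substrate. Controls: genistein 10 microM (maximal activation), DMSO (neutral).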
RORgamma inh: ROR gamma (mouse) transcription inhibition; Drosophila S2 Gal4-RORgamma UAS-luciferase reporter, 20 h; Potency, µM (top dose mostly 53.6 µM), inactives show at the top dose activity change, negative = inhibition, most hits filed as inhibitors; actives 5.4% (n = 310,000); further: potency means the concentration at half of the fitted maximal effect; on the % scale 0 is the no-effect control and ±100 the full control effect; nearly all actives have a fitted effect of over 60% in size
Target sequence (P51450 whole entry, looked up, the tested form may be a part): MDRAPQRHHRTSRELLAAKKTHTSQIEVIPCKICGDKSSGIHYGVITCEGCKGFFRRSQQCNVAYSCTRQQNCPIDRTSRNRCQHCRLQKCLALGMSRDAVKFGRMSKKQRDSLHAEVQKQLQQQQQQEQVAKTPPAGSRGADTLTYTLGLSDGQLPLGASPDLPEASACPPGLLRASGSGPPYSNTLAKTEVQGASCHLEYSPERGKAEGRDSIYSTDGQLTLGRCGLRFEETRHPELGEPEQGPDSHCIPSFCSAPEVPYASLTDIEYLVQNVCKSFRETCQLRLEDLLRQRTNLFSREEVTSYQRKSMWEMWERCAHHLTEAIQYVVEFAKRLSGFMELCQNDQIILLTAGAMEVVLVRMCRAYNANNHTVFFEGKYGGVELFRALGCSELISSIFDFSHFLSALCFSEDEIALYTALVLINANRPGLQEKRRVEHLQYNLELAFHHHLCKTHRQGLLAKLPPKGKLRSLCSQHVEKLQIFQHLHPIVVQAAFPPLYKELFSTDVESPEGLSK
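Luciferase reporter read in Schneider cells carrying Gal4-RORγ (mouse) and UAS-Photinus luciferase; cells given compound 1 h before 700 uM copper sulfate induction, then incubated 20 h at ambient temperature.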
Giardia killer: kills Giardia lamblia; Giardia lamblia trophozoite viability; activity change, % at 7.66 µM, hits read low; actives 0.15% (n = 340,000); in the data active means activity change below about -80%; inconclusive means between about -30% and that limit;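 further: parasites exposed to compound for two days anaerobically before the ATP read; on the % scale 0 is the no-effect control and ±100 the full control effect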
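Giardia trophozoites, 100 cells per well, were exposed to compounds for 48 hrs at 37 deg C under anaerobic conditions; viability was then read as ATP content by bioluminescence after 15-30 min at room temperature.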
p53 reactivation: mutant p53 re-activation in reporter cells; H1299 p53-A138V BP100-luciferase reporter, luminescence, 24 h; Potency, µM (top dose mostly 92.2 µM), without a hit: at the highest dose activity change, positive = activation, hits mostly activators; actives 0.063% (n = 320,000); further: potency means the concentration at half of the fitted maximal effect; % of control where 0% means no effect; nearly all actives have a fitted effect of over 45% in size
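p53-null H1299 cells stably carrying temperature-sensitive p53-A138V and a BP100-luciferase reporter were pinned with compounds (4-point, 1:5 series) and held 24 hrs at 37 deg C. Luminescence was read 10 min after detection reagent.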
ELG1 DNA repair: inhibitors of ELG1-dependent DNA repair in HEK293T cells; Potency, µM (highest dose often 46.1 µM), for the others: at the top dose activity change, negative = inhibition, most hits filed as inhibitors; HEK293T ELG1-luciferase reporter, luminescence, 16 h; DNA damage induced by 5-fluorouridine; actives 2.3% (n = 330,000); further: potency means the concentration at half of the fitted maximal effect; on the % scale 0 is the no-effect control and ±100 the full control effect; nearly all actives have a fitted effect of over 55% in size
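Quantitative HTS, concentration-response format. 2,000 cells/well co-treated with 5-fluorouridine and compound, 16 hr in 5% CO2 at 37 °C; ONE-Glo luminescence read after 30 min.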
Starred values were filed as active, the others as inactive; ? = inconclusive; / = no result given; [ ] = dose if it differs, or a comment. This is a sample that favours compounds with a hit; in the whole collection about 7.6% have one here. Unless noted, the call rests on the fitted dose curve; in most records, active means well fitted curve in the direction sought with a large enough effect; inconclusive means small, poorly fitted or top-dose-only effect, or another doubt; inactive means no such curve, though single readings can be large; an effect the other way counts as inactive or inconclusive.

SMILES	Gal4-VP16 FLuc	BRCA1 expr up	RORgamma inh	Giardia killer	p53 reactivation	ELG1 DNA repair
COc1cccc(-c2ocnc2C(=O)Nc2ccc(N3CCOCC3)cc2N2CCOCC2)c1	-3%	-23%	-4%	7	-4%	18µM*
Cc1onc(-c2ccccc2Cl)c1C(=O)NCc1ccccc1F	4%	8%	10%	18	19%	-4%
CC12CCC=CC1C(c1cccc(Br)c1)N(Cc1ccccc1)C2=O (configuration not stated)	13µM*	/	?	-4	/	/
COC1=CC(=O)C=C(OC)C1=O	4.5µM*	-50%	2.8µM*	-24	/	/
COc1ccc(S(=O)(=O)N2CCOCC2)cc1NC(=O)CN1C(=O)CN(C)C1=O	/	4%	/	2	1%	8%
O=c1cnc2ccccc2n1Cc1ccc(Br)cc1	19%	17%	?	-13	11%	5%
COc1cc(OC)cc(-c2cc3nc(C)c(CCC(=O)Nc4nc(C)cs4)c(C)n3n2)c1	?	-15%	?	11	-8%	?
Cc1ccc(NC(=O)CCN2CCC(C)CC2)cc1	0%	-3%	-9%	6	?	-3%
COc1ccc(C(=O)NC(CC(C)C)C(=O)O)cc1OC (configuration not stated)	-3%	5%	1%	3	1%	16%
CSc1ncc(C(=O)Nc2ccccc2Cl)c(C)n1	-6%	28%	?	-1	1%	8%
NS(=O)(=O)c1ccc(NC(=S)NC2CCCCCC2)cc1	2%	21%	5%	-7	8%	1%
Cc1cc(C)c2cc(C#N)c(NCCCNC(=O)c3cccnc3)nc2c1	/	-1%	/	/	/	/
Cc1cccc(NCc2ccccc2O)n1	-5%	32%	25%	21	19%	?
CCC(CC)c1nnc(NC(=O)c2c(C)nn(Cc3ccccc3Cl)c2C)s1	?	-25%	11µM*	7	?	-21%
CC(=O)Nc1ccc(S(=O)(=O)N(C)c2ccc(OCCOc3cccc(C)c3)cc2)cc1	/	-20%	/	18	-3%	?
CCc1c(C)nc2cc(-c3cc(OC)cc(OC)c3)nn2c1N1CCCC1	13µM*	-54%	7.1µM*	8	5%	?
CCOC(=O)c1ccc(NC(=S)NCc2ccccc2)cc1	?	4%	14µM*	-6	9%	11%
CCc1ccc(OCC(=O)NNC(=S)NC(=O)C2CCCCC2)c(Br)c1	-22%	1%	10µM*	1	?	?
Cc1c(NC(=O)c2cc3ccccc3o2)c(=O)n(-c2ccccc2)n1C	-2%	24%	-21%	-2	2%	24%
COC(c1ccccc1)(c1ccccc1)C(Oc1nccc(C)n1)C(=O)O (configuration not stated)	5%	-3%	12%[1.91 µM]	-2	4%	2%
c1ccc(Cn2c(NCc3ccccn3)nc3ccccc32)cc1	-6%	0%	10µM*	-5	-3%	-4%
Cc1nnc(NC(=O)c2ccc(S(=O)(=O)N3CCOCC3)cc2)s1	0%	0%	6%	12	5%	12%
Cc1ccc(NC(=O)CCn2nnc3ccccc32)cc1	-13%	11µM*	11%	3	3%	?
S=C1NCN(CCc2ccccc2)CN1	-2%	-9%	-19%	26	2%	10%
Cc1cccc(NC(=S)N(CCCN2CCOCC2)C(C)c2cc3ccccc3o2)c1C (configuration not stated)	?	4%	10µM*	2	1%	6%
SMILES	Gal4-VP16 FLuc	BRCA1 expr up	RORgamma inh	Giardia killer	p53 reactivation	ELG1 DNA repair
O=Cc1cn(CC(=O)N2CCCCC2)c2ccccc12	3%	3%	13%	-6	0%	10%
CN(c1ccc(O)cc1)c1nc(O)c(C2=c3ccccc3=NC2=O)s1	/	84%	/	19	/	/
COc1ccc(Cc2n[nH]c(=S)n2-c2ccc3c(c2)OCCO3)cc1	-1%	-15%	8.9µM*	13	-2%	-11%
N#Cc1nc(-c2ccco2)oc1N1CCC(C(N)=O)CC1	4%	1%	0%	-2	3%	7%
CCOc1ccc2nc(N3C(=O)CNC3=S)sc2c1	2.8µM*	3%	1µM*	?	?	?
O=C(COc1nc2ccccc2nc1N1CCOCC1)Nc1ccc(S(=O)(=O)N2CCCC2)cc1	6%	-14%	14%	-5	-17%	-20%
CN(C)c1ccc(C(=S)N2CCOCC2)cc1Br	29%	-6%	-39%	-23	0%	16%
CCNC(=S)N/N=C1\CCCCc2ccccc21	4µM*	-7%	1.1µM*	-15	4%	-1%
O=C(Nc1ccc(C(F)(F)F)cc1)c1cnc(N2CCN(c3ccccn3)CC2)c2ccccc12	-11%	-62%	-7%	8	-1%	5.2µM*
COc1ccccc1-c1nc2cc3ccccc3cc2nc1-c1ccccc1OC	-8%	-50%	-2%	-4	-17%	21µM*
O=C1C2C3C=CC(CO)(O3)C2C(=O)N1c1ccc(-c2ccccc2)cc1 (configuration not stated)	10µM*	/	6.3µM*	/	?	?
COc1cc(C(=O)NC(C)C2CC3CCC2C3)cc(OC)c1OC (configuration not stated)	8%	-16%	?	7	/	-3%
Cc1nn(C)cc1/C=C/C(=O)c1ccccc1	?	69%	?	-14	?	?
Oc1cc(NCCc2cccnc2)cc2cccnc12	/	-89%	/	-1	-12%	23µM*
C#CCOCCOCCOCCNc1nc(N2CCN(C(=O)CCCCCCCCCCNC(=O)[C@@H](CCC(=O)O)n3cc(CCCCCN)nn3)CC2)nc(N2CCN(C(=O)CCCCCCCCCCNC(=O)[C@H](CCCCN)n3cc(C[C@@H](C)CC)nn3)CC2)n1	/	-24%	/	-27	21%	3.2µM*
COCCn1c(C)cc(C(=O)COC(=O)c2ccc([N+](=O)[O-])o2)c1C	-1%	31%	13µM*	-1	?	?
O=C(O)c1ccc(COc2ccc(CO)cc2Cl)cc1	?	7.9µM*	?	-12	21%	?
CCN(CC(=O)Nc1c(F)cccc1F)C(=O)/C=C/c1cn(Cc2ccccc2)nc1-c1cccnc1	2%	-11%	27%	-10	-14%	?
COc1ccc(OC)c(S(=O)(=O)Nc2cc(C)on2)c1	6%	23%	-14%	27	-6%	0%
Cc1ccccc1OCC1Cc2c(nc(N)c(C#N)c2N)O1 (configuration not stated)	1%	6.3µM*	4%	-18	?	?

Bioassay records: PubChem BioAssay, National Center for Advancing Translational Sciences (NCATS)
